A short description of assay [1]: qHTS RealTime-Glo MT Cell Viability Assay in HepG2 cells - 8 hour (AID 1224873). Also: nearly all actives have a fitted effect of over 55% in size. Also: potency is read from the fitted curve at half-maximal effect. Summed up:
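HepG2 cells mixed with RealTime-Glo MT reagents (NanoLuc plus cell-permeant prosubstrate) were seeded at 600 cells/well, incubated 5 h at 37 C/5% CO2, then pinned with compounds in DMSO; nonlytic luminescence tracked viability during 40 h treatment.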

Assay [2] is described as follows: A CellTox Green Cytotoxicity Assay to monitor cytotoxicity in HEK293 cells - 24 hour (AID 1224875). Also: nearly all actives have a fitted effect of over 45% in size. Also: potency is read from the fitted curve at half-maximal effect. Summed up:
(§1)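 Fluorescence intensity, read at 0, 8, 16, 24, 32 and 40 h of compound treatment, reflected dye binding to DNA of dead HEK293 cells; compounds (23 nL, DMSO) were added 5 h after plating cells with reagent.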

Assay [3] can be described thus: A CellTox Green Cytotoxicity Assay to monitor cytotoxicity in HepG2 cells - 16 hour (AID 1224876). Also: nearly all actives have a fitted effect of over 45% in size. Also: potency is read from the fitted curve at half-maximal effect. An outline of the steps: (§2)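 Using 1536-well format, dye-containing HepG2 suspension was seeded, allowed 5 h at 37 C/5% CO2, dosed by pintool with compounds, positive and negative controls, and imaged for fluorescence across 40 h.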
Assay [4] can be described thus: qHTS RealTime-Glo MT Cell Viability Assay in HepG2 cells - 32 hour (AID 1224877). Also: nearly all actives have a fitted effect of over 55% in size. Also: potency is read from the fitted curve at half-maximal effect. An outline of the steps:
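Compound treatment began 5 h after plating HepG2 cells (600/well) with NanoLuc luciferase and prosubstrate. Plates stayed at 37 C for 40 h; luminescence was captured at six time points, 0 h through 40 h.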

Assay [5] is described as follows: A CellTox Green Cytotoxicity Assay to monitor cytotoxicity in HepG2 cells - 24 hour (AID 1224878). Also: nearly all actives have a fitted effect of over 45% in size. Also: potency is read from the fitted curve at half-maximal effect. An outline of the steps:
as §2

Assay [6] can be described thus: A CellTox Green Cytotoxicity Assay to monitor cytotoxicity in HepG2 cells - 40 hour (AID 1224879). Also: nearly all actives have a fitted effect of over 40% in size. Also: potency is read from the fitted curve at half-maximal effect. Summed up: as §2
Assay [7] in a line: qHTS RealTime-Glo MT Cell Viability Assay in HEK293 cells - 0 hour (AID 1224880). Also: top concentration of the series differs between compounds; nearly all actives have a fitted effect of over 45% in size. An outline of the steps:
(§3)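 Viable HEK293 cells reduce a cell-permeant prosubstrate; the product diffuses out and is consumed by NanoLuc in the medium to give light. Compounds went in after a 5 h incubation and plates were read over the treatment course.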

Assay [8] in a line: A CellTox Green Cytotoxicity Assay to monitor cytotoxicity in HEK293 cells - 32 hour (AID 1224881). Also: nearly all actives have a fitted effect of over 40% in size. Also: potency is read from the fitted curve at half-maximal effect. Summed up: as §1
Assay [9] in a line: A CellTox Green Cytotoxicity Assay to monitor cytotoxicity in HepG2 cells - 0 hour (AID 1224882). Also: nearly all actives have a fitted effect of over 35% in size. Also: potency is read from the fitted curve at half-maximal effect. Summed up:
as §2

The nature of assay [10]: qHTS RealTime-Glo MT Cell Viability Assay in HEK293 cells - 40 hour (AID 1224874). Also: nearly all actives have a fitted effect of over 50% in size. Also: potency is read from the fitted curve at half-maximal effect. Particulars: RealTime-Glo luminescence; max response: stronger effect = lower value. An outline of the steps: as §3

Each structure is given as a SMILES string. Values joined by “and” are separate entries in the source; they are usually repeats but may differ in a detail not shown here. Equal values may be shown once. Results filed as inconclusive are left out. More than one record can exist for a structure, and the calls need not agree. Active and inactive are the calls of the source. Calls follow the shape of the dose curve; as a rule, active = well fitted curve in the direction sought with a large enough effect in the repeat runs; inconclusive = weak or mixed curves; inactive = no such curve, though single readings can be large; an effect the other way counts as inactive or inconclusive.
% is scaled to controls: 0 for no effect and ±100 for the full control effect.

In the case of `NNc1nc(-c2ccc(N)cc2)cs1`, the Potency result in [1], in [2], in [3], in assay [4], in assay [5] and in assay [6] was “inactive” throughout. Moreover, the Potency entry in assay [7], in assay [8] and in assay [9] was “inactive” throughout.

Turning to `O=C1C=CC(=O)N1`, the Potency is 44.8 µM (active) in [1]; 20 µM (active) in assay [2]; 25.2 µM (active) in assay [3]; 22.5 µM (active) in assay [4]; 20 µM (active) in assay [5]; 17.8 µM (active) in [6]. Moreover, the Potency in assay [8] was 17.8 µM (active). In addition, the Potency entry in assay [7] and in assay [9] was “inactive” each time.

As to `CCCCC(CC)COC(=O)c1ccccc1C(=O)O` (centres undefined), the Potency entry in assay [1], in [2], in assay [3], in assay [4], in assay [5] and in assay [6] was “inactive” each time. Also, the Potency result in assay [7], in assay [8] and in assay [9] was “inactive” each time.

With `CCCCCCCCCCCCCCCC(=O)OC[C@H](O)[C@H]1OC(=O)C(O)=C1O`, the Potency entry in [1], in assay [4], in [5], in assay [6] and in assay [9] was “inactive” in each case. Besides, the max response in assay [10] is -4.9% (inactive).

For the compound `CC(=O)N1CCN(c2ccc(OC[C@H]3CO[C@](Cn4ccnc4)(c4ccc(Cl)cc4Cl)O3)cc2)CC1`, the Potency is 49 µM (active) in assay [1]; 21.9 µM (active) in assay [10]; 49 µM (active) in assay [4]; 54.9 µM (active) in [6]; 49 µM (active) in assay [8]. The Potency entry in assay [9] was “inactive”.

In the case of `Cc1ccc(O)c(C(C)(C)C)c1`, the Potency entry in assay [1], in assay [4], in [7] and in assay [9] was “inactive” in each case. The Potency in [2] is 48.9 µM (active); in assay [3], 38.8 µM (active) and 34.7 µM (active); in [5], 43.6 µM (active) and 34.7 µM (active); in [6], 43.6 µM (active) and 34.7 µM (active); in [8] it was 43.6 µM (active).

Consider `CCCCCCCC/C=C\CCCCCCCCOCCO`, for which the Potency result in assay [1], in [4], in assay [7] and in assay [9] was “inactive” each time. The Potency in assay [10] is 3.19 µM (active); in assay [5], 63.7 µM (active); in [6] it was 63.7 µM (active).

Consider `CCc1oc2ccccc2c1C(=O)c1cc(Br)c(O)c(Br)c1`, for which the Potency entry in assay [1], in [2], in assay [3], in assay [4], in assay [5] and in [6] was “inactive” each time. The Potency result in assay [7], in [8] and in assay [9] was “inactive” in each case.

Consider `NC(=NCCCCCCN=C(N)/N=C(\N)Nc1ccc(Cl)cc1)/N=C(\N)Nc1ccc(Cl)cc1`, for which the Potency in assay [1] was 48.7 µM (active) and 44.4 µM (active) and inactive; in assay [10], 6.88 µM (active) [middle of 5 runs]; in assay [5] it was 21.8 µM (active) [middle of 4 runs]; in [8], 19.4 µM (active) [middle of 4 runs]. Besides, the Potency entry in assay [7] and in assay [9] was “inactive” each time.

For the compound `Cc1ccc(-n2nc(C(C)(C)C)cc2NC(=O)Nc2ccc(OCCN3CCOCC3)c3ccccc23)cc1`, the Potency result in [1], in assay [2], in assay [3], in assay [4], in assay [5] and in assay [6] was “inactive” throughout. Besides, the Potency result in [7], in [8] and in assay [9] was “inactive” throughout.

With `CCc1cc(SCc2sc(-c3ccc(C(F)(F)F)cc3)nc2CN2CCN(c3ccc(OC)cc3)CC2)ccc1OCC(=O)O`, the Potency result in [1], in assay [3], in assay [5], in [7] and in [9] was “inactive” in each case.

On to `C=C(C)C(=O)OCC[N+](C)(C)C`, for which the Potency entry in assay [1], in assay [4], in assay [5], in [6], in [7] and in assay [9] was “inactive” each time.

`CCCCCCCCCCCC(=O)NCCCN(C)C`: the Potency in assay [10] is 34.7 µM (active); in assay [2], 54.9 µM (active); in assay [3], 43.6 µM (active); in [4] it was 38.9 µM (active); in assay [6], 30.9 µM (active); in [8], 54.9 µM (active). In addition, the Potency entry in assay [9] is “inactive”.

Turning to `Oc1ccc(C2(c3ccc(O)cc3)CC3CC2C2CCCC32)cc1` (centres undefined), the Potency result in assay [1], in assay [3], in assay [4], in assay [7] and in assay [9] was “inactive” each time.

`O=[N+]([O-])c1cc(Cl)c(Cl)c(Cl)c1Cl`: the Potency entry in [1], in assay [4], in [7] and in assay [9] was “inactive” in each case.

Take `CCCCCCCCCCCCc1ccc(O)cc1`: the Potency is 38.9 µM (active) in assay [10]; 49 µM (active) in assay [2]; 15.5 µM (active) in assay [3]; 49 µM (active) in [4]; 13.8 µM (active) in [5]; 19.5 µM (active) in assay [6]. In addition, in assay [8], the Potency was 49 µM (active). For the same compound, the Potency entry in assay [7] and in assay [9] was “inactive” in each case.

`CCN(CC)CCNC(=O)c1c(C)[nH]c(/C=C2\C(=O)Nc3ccc(F)cc32)c1C`: the Potency in assay [10] is 8.49 µM (active); in assay [2], 23.9 µM (active); in assay [3] it was 21.3 µM (active); in [4], 19 µM (active); in [5], 19 µM (active); in [6] it was 9.52 µM (active). The Potency was 23.9 µM (active) in assay [8] and 21.3 µM (active) in assay [9]. The Potency entry in assay [7] was “inactive”.

Regarding `CSc1ccc2c(c1)C(N1CCN(C)CC1)Cc1ccccc1S2` (centres undefined), the Potency entry in [1] and in assay [9] was “inactive” throughout. The Potency in assay [4], in assay [5] and in assay [6] was 23.9 µM (active) each time.

For the compound `Fc1ccc(C(c2ccc(F)cc2)N2CCN(C/C=C/c3ccccc3)CC2)cc1`, the Potency in [10] is 19 µM (active). Also, the Potency result in [2], in [3], in assay [5], in assay [6], in assay [7] and in [9] was “inactive” throughout.

In the case of `CCN(CCC#N)c1ccc(N=Nc2c(Cl)cc([N+](=O)[O-])cc2Cl)cc1`, the max response in assay [10] was -15.8% (inactive). The Potency result in assay [2], in [3], in assay [5], in assay [6], in [7] and in assay [8] was “inactive” each time. For the same compound, the Potency entry in assay [9] was “inactive”.

Turning to `S=c1[nH]c2ccccc2s1`, the Potency result in assay [1], in [4], in assay [6] and in [7] was “inactive” in each case. Besides, the Potency in assay [8] is 49 µM (active).

The values above are taken from PubChem BioAssay (Tox21).
